# Screening results as filed in PubChem BioAssay.
# Hsp70 activator – Hsp70 transcriptional activators, primary screen, cell-based, HeLa, Hsp70 promoter luciferase, luminescence, 10 µM. HeLa Hsp70 promoter luciferase reporter; scaled: vehicle 0, proteasome-inhibitor control 100%. activation, % at 10 µM. hit rate 0.04% among 200,000. AID 1203, 2008;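 active = activation above the mean across all tested compounds plus 3 SD, cutoff set per campaign, cut at about 5.5% in these data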;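 note: 100% = MG132 at 30 µM as the positive control and 0% = DMSO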
# S1P4 ag – S1P4 receptor agonists, primary screen, cell-based | S1P4-expressing cell line, agonist reporter assay | activation, % at 4.98 µM | Sphingosine 1-phosphate receptor 4 (Homo sapiens), O95977 | hit rate 0.35% among 220,000; in the data active = activation above about 11%;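 note: 0% = DMSO vehicle and 100% = reference agonist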
# Target sequence (O95977 whole entry, looked up): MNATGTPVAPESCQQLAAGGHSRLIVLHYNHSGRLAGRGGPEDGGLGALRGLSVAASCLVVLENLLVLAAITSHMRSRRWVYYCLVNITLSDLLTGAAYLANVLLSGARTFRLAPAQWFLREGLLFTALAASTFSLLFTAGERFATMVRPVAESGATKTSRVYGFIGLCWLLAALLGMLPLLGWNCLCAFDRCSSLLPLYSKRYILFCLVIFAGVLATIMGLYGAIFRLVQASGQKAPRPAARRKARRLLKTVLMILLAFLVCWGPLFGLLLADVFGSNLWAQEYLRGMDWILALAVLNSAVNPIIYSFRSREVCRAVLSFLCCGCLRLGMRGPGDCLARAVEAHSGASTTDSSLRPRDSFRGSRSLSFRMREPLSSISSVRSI
# S1P4 antagonist – S1P4 receptor antagonists, primary screen, cell-based; inhibition, % at 4.98 µM; Sphingosine 1-phosphate receptor 4 (Homo sapiens), O95977; S1P4-expressing cells, antagonist mode, reporter read-out; hit rate 0.26% among 220,000; in the data active = inhibition above about 29%;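 note: 0% = wells stimulated with agonist and 100% = vehicle wells without agonist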
# CHOP inh – inhibitors of CHOP promoter induction, primary screen, cell-based, unfolded protein response, luciferase reporter | hit rate 3.8% among 220,000 | inhibition, % at 10 µM | CHO-K1 CHOP-promoter luciferase, tunicamycin-induced, 15-18 h;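 active = compounds that reduced the stress-induced luciferase reporter signal by more than about 70% of percent inhibition, limit read from the data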;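 note: 0% = tunicamycin plus vehicle and 100% = wells without tunicamycin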
# An asterisk follows results filed as active; . = no result shown. Sampled rows, rich in hits. Any-hit rate of the full collection: about 4.2%.
SMILES,Hsp70 activator,S1P4 ag,S1P4 antagonist,CHOP inh
O=C(O)CCCC(=O)Nc1cccc(-c2nc3ccccc3[nH]2)c1,0,-1,9,-17
Cc1nc(N2CCN(C)CC2)c2sc(=S)n(-c3ccccc3)c2n1,0,1,-16,-13
Cc1nnsc1SCCNC(=O)c1c(F)cccc1F,0,1,-5,24
CN(C(=O)COc1ccccc1C(=O)NCCOc1ccccc1)c1ccccc1,-1,2,-2,79*
CCOC(=O)c1c(NC(=O)CN2C(=O)NC3(CCC(C)CC3)C2=O)sc(C)c1-c1ccc(C)cc1 (stereo unspecified),0,1,-8,82*
O=C(O)c1cc(N/N=C/c2ccc(N3CCOCC3)s2)ccc1Cl,0,0,-9,26
CCCCNC(=S)NNC(=O)c1nn(C)c(C)c1Cl,0,1,-5,1
CC1=C(C(=O)Nc2cc(-c3cccc(F)c3)[nH]n2)C2(CCCCC2)OC1=O,0,0,5,82*
CCc1nc(N2CCC(C)CC2)c2oc3ccccc3c2n1,0,-1,-7,70*
O=C(CSc1cc(Cl)ccc1Cl)NCC(=O)Nc1ccc(F)c(F)c1F,0,0,-11,72*
CCC(=O)c1ccc(OCC(O)CN2CCN(C(c3ccccc3)c3ccccc3)CC2)cc1 (stereo unspecified),0,0,4,86*
CC(C)n1c2ccccc2c2nnc(SCC(=O)OCN3C(=O)c4ccccc4C3=O)nc21,0,2,1,90*
COc1ccc2c(c1)S/C(=C\C(=O)c1ccncc1)N2C,1,-4,17,13
CCOC(=O)C1CCCN(C(=O)c2ccc(CS(=O)(=O)c3ccc(C)cc3)o2)C1 (stereo unspecified),0,1,-3,-28
O=c1cc(-c2ccccc2)nc(N2CCN(Cc3ccc4c(c3)OCO4)CC2)[nH]1,0,1,-4,71*
C=C(C)COc1ccc(-c2nc(N)ncc2Oc2ccc(OC)cc2)c(O)c1,0,1,-3,67
N=C1/C(=C/c2cccn2Cc2ccc(F)cc2)C(=O)N=C2SC=CN12,0,2,-2,14
CCOc1ccc2nc(Cl)c(C3CC(c4ccccc4)=NN3C(=O)c3ccco3)cc2c1 (stereo unspecified),0,1,-13,96*
CCCCn1c(=O)[nH]c(=O)c2c1nc(-c1ccc(C(F)(F)F)cc1)n2C,0,0,3,34
Cc1c(NC(=O)Cn2cc([N+](=O)[O-])cn2)c(=O)n(-c2ccccc2)n1C,0,0,-38,11
COc1ccc(NC(=O)CC2C(=O)N(c3ccc(Cl)cc3)C(=S)N2NC(=O)c2cccc(F)c2)cc1 (stereo unspecified),0,0,-25,84*
CCCCCOC(=O)c1ccc(NC(=O)c2ccco2)cc1,0,2,-6,82*
Cc1ccc(NC(=O)c2cc(-c3cccc(O)c3)on2)cc1C,0,1,0,86*
CCN(CC)C(=O)C(C)N(C#N)c1nc(Cl)nc(N(C)C)n1 (stereo unspecified),0,0,16,7
COC(=O)c1c(NC(NC(=O)CC(C)C)C(Cl)(Cl)Cl)sc2c1CCC2 (stereo unspecified),0,0,5,91*
SMILES,Hsp70 activator,S1P4 ag,S1P4 antagonist,CHOP inh
COc1ccc(CCNC(=O)CSc2ccsc2[N+](=O)[O-])cc1OC,0,2,1,12
O=C(COC(=O)c1cnccn1)c1ccc([N+](=O)[O-])cc1,.,0,-5,-1
CCCCCCC1CC(CC(=O)Nc2ccc([N+](=O)[O-])cc2)C(=O)O1 (stereo unspecified),0,0,6,95*
CCc1ccc(CN2CC(C(=O)O)CC2=O)cc1 (stereo unspecified),0,-1,-10,12
O=C(Cn1nnc(-c2cccc(C(F)(F)F)c2)n1)NC(=O)NCc1ccco1,0,2,-20,90*
O=C(Nc1ccc(F)cc1)Nc1nnc(-c2ccncc2)s1,0,1,-9,47
OC(CCN1CCOCC1)(c1ccc(Cl)cc1)C1CCCCC1 (stereo unspecified),0,0,-1,80*
CN(C)S(=O)(=O)Oc1cccc(C(=O)Nc2cccc(Cl)c2)c1,0,-1,-16,30
CCOC(=O)C1=C(N)OC2=C(C(=O)CC(C)(C)C2)C1c1ccoc1 (stereo unspecified),0,0,-12,9
Cc1cc(N2CCN(c3ccc(F)cc3)CC2)nc2cc(O)ccc12,0,-2,-25,82*
CCOC(=O)C(=O)Nc1ccccc1C#N,0,2,6,31
Cc1csc(NC(=O)c2cc3c(s2)-c2ccccc2OC3)n1,0,8,-1,81*
O=C(Nc1ccc(F)cc1)C(Sc1nnc2ccccn12)c1ccccc1 (stereo unspecified),0,1,-5,19
COC(=O)c1ccc(-n2c(C)cc(C(=O)CCl)c2C)cc1,0,0,5,90*
COc1ccc(S(=O)(=O)N2CCN(Cc3c[nH]c4ccccc34)CC2)cc1,0,-1,-4,-2
COc1ccc(/C=N/n2c(-c3ccco3)nc3ccccc3c2=O)cc1,0,-1,-7,80*
O=CNn1cnc2c(oc3nc(-c4ccccc4)cc(-c4ccco4)c32)c1=O,0,0,2,85*
O=c1[nH]c(=O)c2nc(-c3ccc(Cl)cc3)cnc2[nH]1,0,2,-23,41
Cc1cc(C)c2c(c1)SC1=NC(c3ccccc3)(C(F)(F)F)NC(=O)N12 (stereo unspecified),0,0,-18,94*
CN=c1scc(-c2cccs2)n1/N=C/c1ccccc1O,-1,0,1,94*
CCOC(=O)c1c(-c2ccc(C)cc2)csc1NC(=O)C1CCCO1 (stereo unspecified),0,-1,-16,58
N#C/C(=C(/O)COC(=O)COc1cccc(Br)c1)c1nc2ccccc2[nH]1,.,2,-10,75*
CCCn1c(Sc2nc3c(c(=O)[nH]c(=O)n3C)n2CCC)nc2c1c(=O)[nH]c(=O)n2C,0,-3,14,-3
O=C(NCc1ccc2c(c1)OCO2)Nc1cccc2ccccc12,.,1,5,86*
O=C(Nc1ccc(F)c(Cl)c1)Nc1ccc(Cl)cn1,0,0,-17,81*
Nc1ccc(Oc2cccc(Oc3ccc(N)cc3)c2)cc1,0,0,0,88*
COc1cc(/C=C2/CCC/C(=C\c3cc(O)c(OC)c(Cl)c3)C2=O)cc(Cl)c1O,1,1,-10,80*
C=C(C)COc1ccc(-c2nc(N)ncc2Oc2ccccc2OC)c(O)c1,0,2,8,93*
O=C(Nc1nnc(-c2ccc3c(c2)CCCC3)o1)c1ccc(Cl)cc1Cl,0,-2,-6,98*
